Five compounds from PubChem BioAssay can be followed below.

In test [1] the test system is Plasmodium falciparum Sir2 (PF13_0152, Sir2A). The experiment in a line: Plasmodium falciparum Sir2A binding compounds – biochemical, small-molecule microarray, 635 nm fluorescence, primary screen (AID 1098).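 Further: score merges spot fluorescence intensity with its signal-to-noise ratio.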 Conditions: fluorescence 635 nm, higher = more signal.
Test [2] in a line: probe aDKK1 binding to arrayed compounds – biochemical, biotinylated probe, 635/667 nm fluorescence, primary screen (AID 1099).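 Further: score merges 667nm spot fluorescence with signal to noise across triplicate slides.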 Conditions: small-molecule microarray, higher = more signal.
Test [3] in a line: probe aCHRDL2 binding to arrayed compounds – biochemical, biotinylated probe, 635/667 nm fluorescence, primary screen (AID 1100). Conditions: small-molecule microarray, higher = more signal.
Test [4] in a line: change in splice reporter luminescence, either direction, cell-based, HEK293, spliceosome inhibition project, primary screen (AID 1101).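 Further: HEK293 cells carrying a splicing-competent luciferase reporter gene; test concentration not given here.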 Conditions: HEK293 splicing luciferase reporter, 24 h, higher = more signal, called active from +8 up or from −8 down. (A reporter such as luciferase makes a cellular process visible.)
Test [5] deals with Fibroblast growth factor 10 (Homo sapiens) (UniProt O15520). Kind of test: compounds binding fibroblast growth factor 10 – biochemical, small-molecule microarray, 635 nm fluorescence, primary screen (AID 1102). Conditions: FGF10 binding, fluorescence 635 nm, higher = more signal.
Chain of Fibroblast growth factor 10 (Homo sapiens) (O15520 whole entry, looked up): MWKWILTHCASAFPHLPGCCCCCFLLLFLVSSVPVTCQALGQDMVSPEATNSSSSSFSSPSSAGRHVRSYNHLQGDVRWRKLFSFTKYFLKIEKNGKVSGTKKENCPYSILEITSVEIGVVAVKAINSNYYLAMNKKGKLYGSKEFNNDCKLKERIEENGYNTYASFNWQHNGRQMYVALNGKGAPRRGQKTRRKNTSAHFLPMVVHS
In test [6] the test system is glycogen synthase kinase-3 (GSK3A per assay name; protocol says GSK3B). Kind of test: compounds binding glycogen synthase kinase-3 – biochemical, small-molecule microarray, 635 nm fluorescence, GSK3A, primary screen (AID 1103). Further: the record names both GSK3A and GSK3B. Conditions: fluorescence 635 nm, higher = more signal.
The target in test [7] is Epidermal growth factor receptor (Homo sapiens) (UniProt P00533). The experiment in a line: compounds binding epidermal growth factor receptor – biochemical, small-molecule microarray, 635 nm fluorescence, primary screen (AID 1104).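 Further: score merges 667 nm emission intensity with spot signal to noise over triplicate slides.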 Conditions: EGFR binding, higher = more signal.
Chain of Epidermal growth factor receptor (Homo sapiens) (P00533 whole entry, looked up): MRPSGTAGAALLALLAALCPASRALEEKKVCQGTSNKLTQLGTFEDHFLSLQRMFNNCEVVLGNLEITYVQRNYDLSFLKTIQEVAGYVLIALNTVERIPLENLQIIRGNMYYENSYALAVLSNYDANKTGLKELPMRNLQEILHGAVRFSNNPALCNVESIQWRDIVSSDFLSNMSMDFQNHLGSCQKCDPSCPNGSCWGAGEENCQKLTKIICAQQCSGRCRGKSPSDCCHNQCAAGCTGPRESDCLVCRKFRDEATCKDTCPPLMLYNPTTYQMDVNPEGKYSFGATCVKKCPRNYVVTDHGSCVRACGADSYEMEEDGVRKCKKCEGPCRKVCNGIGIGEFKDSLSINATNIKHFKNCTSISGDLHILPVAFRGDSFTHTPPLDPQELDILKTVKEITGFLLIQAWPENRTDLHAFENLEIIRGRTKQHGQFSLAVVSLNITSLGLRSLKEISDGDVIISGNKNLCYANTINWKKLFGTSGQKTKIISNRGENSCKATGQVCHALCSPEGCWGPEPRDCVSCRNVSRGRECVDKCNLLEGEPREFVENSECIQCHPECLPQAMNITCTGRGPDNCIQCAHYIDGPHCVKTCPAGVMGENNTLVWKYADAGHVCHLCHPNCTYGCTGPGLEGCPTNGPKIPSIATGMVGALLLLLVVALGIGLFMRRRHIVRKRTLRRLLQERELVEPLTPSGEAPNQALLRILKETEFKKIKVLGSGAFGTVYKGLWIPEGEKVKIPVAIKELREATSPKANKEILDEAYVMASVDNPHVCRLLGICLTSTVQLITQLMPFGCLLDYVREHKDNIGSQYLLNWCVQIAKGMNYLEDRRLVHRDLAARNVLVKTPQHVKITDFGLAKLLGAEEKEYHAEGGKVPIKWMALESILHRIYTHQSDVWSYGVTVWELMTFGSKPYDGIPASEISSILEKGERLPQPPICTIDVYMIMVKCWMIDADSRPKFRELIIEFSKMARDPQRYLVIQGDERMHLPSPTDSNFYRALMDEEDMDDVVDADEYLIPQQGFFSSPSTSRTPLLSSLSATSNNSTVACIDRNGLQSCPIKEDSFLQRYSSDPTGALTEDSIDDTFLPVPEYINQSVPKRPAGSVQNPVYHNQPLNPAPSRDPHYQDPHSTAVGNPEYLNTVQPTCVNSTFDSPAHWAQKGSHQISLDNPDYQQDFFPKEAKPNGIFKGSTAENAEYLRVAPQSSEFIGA
Test [8] concerns the target Follistatin-related protein 3 (Homo sapiens) (UniProt O95633). The experiment in a line: compounds binding follistatin-related protein 3 – biochemical, small-molecule microarray, 635 nm fluorescence, primary screen (AID 1105).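 Further: score merges emission near 667 nm and signal to noise per printed spot across three slides.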 Conditions: FSTL3 binding, higher = more signal.
The target of test [9] is Dickkopf-related protein 1 (Homo sapiens) (UniProt O94907). The experiment in a line: small molecules binding DKK1 protein – biochemical, small-molecule microarray, 635 nm fluorescence scan, primary screen (AID 1106).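 Further: score merges emission near 667 nm with signal to noise over three replicate slides.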 Conditions: higher = more signal.
Chain of Dickkopf-related protein 1 (Homo sapiens) (O94907 whole entry, looked up): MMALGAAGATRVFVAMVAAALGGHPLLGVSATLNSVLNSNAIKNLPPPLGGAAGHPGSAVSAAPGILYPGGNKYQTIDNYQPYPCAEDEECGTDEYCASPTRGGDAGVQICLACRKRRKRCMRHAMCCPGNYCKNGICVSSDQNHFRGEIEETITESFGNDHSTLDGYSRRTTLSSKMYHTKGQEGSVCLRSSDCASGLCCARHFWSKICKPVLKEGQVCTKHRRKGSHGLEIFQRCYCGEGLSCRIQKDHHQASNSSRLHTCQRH
Test [10] concerns Inhibin beta A chain (activin A). Kind of test: small molecules binding activin A – biochemical, small-molecule microarray, 635 nm fluorescence scan, primary screen (AID 1107).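 Further: mouse activin A protein probed at 4.33 µg/mL on printed slides; score merges bound-protein fluorescence near 667 nm with spot signal-to-noise.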 Conditions: INHBA, higher = more signal.
Test [11] has as its system Human papillomavirus type 1a protein E7 (residues 44-93). Kind of test: small molecules binding HPV E7 44-93 – biochemical, small-molecule microarray, residues 44-93, 635 nm fluorescence, primary screen (AID 1108).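 Further: E7 fragment applied at 1 µg/mL in TBST for 1 h at 4 C; score combines spot fluorescence with its signal to noise ratio.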 Conditions: fluorescence 635 nm, higher = more signal.
The nature of test [12]: hepatitis C replication reporter changes, two-sided – Huh7 cells, luciferase reporter, HCV replication inhibitor project, primary screen (AID 1109).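 Further: huh7 hepatoma cells harbouring a luciferase neomycin HCV replicon reporter; luciferase luminescence as measure of HCV replicon replication; test concentration not given here.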 Conditions: Huh7 HCV replicon luciferase reporter, 48 h; higher = more signal.
The target in test [13] is Left-right determination factor 2 (Homo sapiens) (UniProt O00292). Kind of test: small molecules binding LEFTY2 protein – biochemical, small-molecule microarray, 635 nm fluorescence scan, primary screen (AID 1110). Conditions: higher = more signal.
Chain of Left-right determination factor 2 (Homo sapiens) (O00292 whole entry, looked up): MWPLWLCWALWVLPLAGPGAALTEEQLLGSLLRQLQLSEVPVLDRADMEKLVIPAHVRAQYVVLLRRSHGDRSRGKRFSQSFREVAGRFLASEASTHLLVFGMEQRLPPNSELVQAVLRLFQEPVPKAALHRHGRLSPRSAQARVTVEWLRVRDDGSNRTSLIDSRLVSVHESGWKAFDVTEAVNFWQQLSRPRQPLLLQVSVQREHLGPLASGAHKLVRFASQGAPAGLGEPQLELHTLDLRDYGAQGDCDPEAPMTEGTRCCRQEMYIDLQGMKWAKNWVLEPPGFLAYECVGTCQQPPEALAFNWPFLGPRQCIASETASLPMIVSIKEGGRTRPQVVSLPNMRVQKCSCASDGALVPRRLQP
For test [14], the target named is Calmodulin-1 (Homo sapiens) (UniProt P0DP23). The experiment in a line: small molecules binding calmodulin-1 with EGTA – biochemical, small-molecule microarray, Cy5-labelled CALM1, profiling panel (AID 1111).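 Further: labelled calmodulin applied in Tris saline Tween buffer holding calcium plus EGTA and DTT.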 Conditions: Cy5-CALM1 binding fluorescence, higher = more signal.
Test [15] shares this target. Kind of test: small molecules binding Ca-loaded calmodulin-1 – biochemical, small-molecule microarray, Cy5-labelled CALM1, plus calcium, artefact control for SMM control-protein annotation, profiling panel (AID 1112).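 Further: score merges spot fluorescence with signal to noise from triplicate slides.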 Conditions: Cy5-CALM1 binding fluorescence, higher = more signal.
The nature of test [16]: probe aWnt5a binding to arrayed compounds – biochemical, biotinylated probe, 635/667 nm fluorescence, primary screen (AID 1113).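 Further: score merges 667 nm fluorescence intensity with signal-to-noise per printed feature.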 Conditions: small-molecule microarray, higher = more signal.
Test [17] can be described thus: probe aShh binding to arrayed compounds – biochemical, biotinylated probe, 635/667 nm fluorescence, primary screen (AID 1114).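 Further: probe is biotin-labelled aShh protein from a stem cell growth factor screen; measures binding of labelled protein to compounds printed on the slide; score merges feature fluorescence at 667 nm with signal-to-noise.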 Conditions: small-molecule microarray, higher = more signal.
Test [18] can be described thus: probe aNog binding to arrayed compounds – biochemical, biotinylated probe, 635/667 nm fluorescence, primary screen (AID 1115).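 Further: probe is biotinylated aNog protein used at 0.15 µg/mL for 1 h at 4 C; z-score combines 667 nm fluorescence of each spot with its signal to noise.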 Conditions: small-molecule microarray, higher = more signal.
Test [19] has as its target Torsin-1A-interacting protein 1 (Homo sapiens) (UniProt Q5JTV8). The experiment in a line: compound microarray binding of lysate hLAP1 – cell lysate, small-molecule microarray, COS7 lysate, 635/667 nm fluorescence, primary screen (AID 1116). Conditions: 635 nm fluorescence, higher = more signal.
Test [20] addresses Alpha-bungarotoxin (Bungarus multicinctus) (UniProt P60615). The experiment in a line: compounds binding labelled alpha-BTX control protein – biochemical, small-molecule microarray, Alexa647 label, 635/667 nm fluorescence, artefact control for SMM control protein annotation, profiling panel (AID 1117). Conditions: alpha-BTX-A647 binding fluorescence, higher = more signal.

Active and inactive are the calls of the source.

Chain of Alpha-bungarotoxin (Bungarus multicinctus) (P60615 whole entry, looked up): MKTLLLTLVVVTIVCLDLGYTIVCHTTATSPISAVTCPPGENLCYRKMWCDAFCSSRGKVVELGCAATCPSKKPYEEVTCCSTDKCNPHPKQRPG
Chain of Follistatin-related protein 3 (Homo sapiens) (O95633 whole entry, looked up): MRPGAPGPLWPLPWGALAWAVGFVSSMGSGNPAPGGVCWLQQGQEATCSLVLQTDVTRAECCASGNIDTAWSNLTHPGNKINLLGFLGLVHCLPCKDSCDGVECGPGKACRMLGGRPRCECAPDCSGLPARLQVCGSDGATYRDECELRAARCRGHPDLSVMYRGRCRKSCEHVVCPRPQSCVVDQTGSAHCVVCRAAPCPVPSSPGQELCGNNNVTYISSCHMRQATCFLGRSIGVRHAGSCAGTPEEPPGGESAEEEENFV
Chain of Torsin-1A-interacting protein 1 (Homo sapiens) (Q5JTV8 whole entry, looked up): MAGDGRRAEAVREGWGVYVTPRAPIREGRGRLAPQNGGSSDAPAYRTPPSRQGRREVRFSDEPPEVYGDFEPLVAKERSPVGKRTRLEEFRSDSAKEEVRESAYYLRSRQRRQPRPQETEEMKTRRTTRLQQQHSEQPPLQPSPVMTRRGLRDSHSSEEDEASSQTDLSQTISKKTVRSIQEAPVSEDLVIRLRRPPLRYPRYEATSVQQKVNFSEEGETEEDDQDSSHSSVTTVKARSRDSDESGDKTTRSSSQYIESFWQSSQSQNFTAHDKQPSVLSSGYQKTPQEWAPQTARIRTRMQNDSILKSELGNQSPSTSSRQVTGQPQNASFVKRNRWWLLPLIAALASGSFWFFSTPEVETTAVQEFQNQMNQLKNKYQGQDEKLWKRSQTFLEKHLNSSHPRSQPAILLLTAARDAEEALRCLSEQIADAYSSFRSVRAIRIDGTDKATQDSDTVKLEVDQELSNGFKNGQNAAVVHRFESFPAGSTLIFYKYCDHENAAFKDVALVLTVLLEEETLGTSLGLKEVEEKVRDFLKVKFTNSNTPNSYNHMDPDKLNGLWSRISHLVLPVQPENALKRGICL

Turning to `CCCNC(=O)[C@@]1(Sc2ccc(C)cc2)CC(=O)N(Cc2ccccc2Cl)[C@@H]1c1ccc(CO)cc1I`, the composite z-score in test [1] was 0.958; in test [2], 0.147; in test [3], 0.864; in [5], -0.87; in test [6] it was -0.51; in test [7], -1.49. The composite z-score in test [8] is -1.14; in test [9], -1.54; in test [10], 0.472; in test [11], 0.135; in test [13] it was -1.4; in test [14], 0.284. For the same compound, the composite z-score was 0.321 in [15]; -0.129 in test [16]; -0.132 in [17]; 1.91 in test [18]; -0.0631 in [19]; 0.461 in [20]. Besides, the z-score is -0.766 (inactive) in [4] and -2.17 in test [12].
With `CC=CC(O)C1C=CC2C(=O)NC(=O)C2N1Nc1ccc(Cl)cc1Cl` (stereo not given), the composite z-score was 0.547 in [1]; 0.171 in test [2]; 0.55 in test [3]; 0.506 in test [5]; -1.11 in [6]; 0.277 in test [7]. The composite z-score in test [8] turned out to be 0.46; in test [9], 0.522; in test [10], 1.42; in test [11], 0.342; in [13] it was 0.483; in test [14] it was 0.498. In addition, the composite z-score in test [15] is 0.0224; in [16] it was -0.0194; in [17], 0.199; in [18], 0.353; in [19], 0.685; in test [20], 0.64. Moreover, the figures for the z-score in test [4] and in test [12] were 1.9 (inactive) and -0.0813, respectively.
As for `C[C@@H]1NC(=O)C([C@@H](C)OCc2ccccc2)NC(=O)[C@@]23C(=O)N[C@@H](Cc4ccccc4)C2[C@H](C)[C@@]2(C)O[C@H]2C3/C=C/C/C=C\CNC1=O` (stereo not given in full), the composite z-score in [1] is 1.58; in [2], -0.76; in test [3], -0.751; in [5], 0.224; in [6], -0.297; in [7] it was -0.506. Further, the composite z-score in test [8] was 0.11; in test [9], 0.382; in [10], 1.44; in test [11], -0.663; in test [13], -0.238; in test [14] it was -1.17. For the same compound, the composite z-score in [15] is -1.85; in [16], -0.172; in test [17], 0.299; in test [18] it was -0.423; in test [19], -0.215; in test [20], -0.0334. Moreover, the z-score is 0.531 (inactive) in test [4] and -0.914 in test [12].
As for `COc1ccc([Si](C)(C)[C@@H]2[C@@H](CC(=O)N(CCO)Cc3ccccc3)O[C@]3(C(=O)N(Cc4ccc(N5C(=O)c6cccc7cccc5c67)cc4)c4ccccc43)[C@H]2C)cc1`, the composite z-score in [1] was 1.17; in test [2] it was -0.0669; in [3], 0.0161; in test [5], 0.404; in [6], 0.01; in [7], 0.317. In addition, the composite z-score came to 0.12 in [8]; 0.283 in [9]; 0.516 in test [10]; 0.749 in test [11]; 0.495 in [13]; 0.553 in test [14]. For the same compound, the composite z-score in test [15] is 0.822; in [16] it was -0.124; in [17], 0.0725; in test [18] it was 0.189; in test [19], 0.762; in test [20], 2.24. Further, the results for the z-score in [4] and in test [12] were -1.33 (inactive) and -4.47, respectively.
For `C=C(CCCC)/C(=C/C[C@H](OC(=O)c1ccncc1)c1cccc(OCCO)c1)c1cnc2ccccc2c1`, the composite z-score is 1.15 in test [1]; -0.138 in [2]; -0.303 in test [3]; 0.853 in [5]; 0.783 in test [6]; 0.463 in test [7]. Further, the composite z-score in test [8] turned out to be 1.28; in [9], 0.483; in test [10], 1.6; in test [11] it was 1.39; in test [13], 0.354; in test [14], 0.0734. Also, the composite z-score in test [15] is -0.731; in test [16], -0.0459; in [17] it was -0.0035; in test [18], -0.0496; in test [19], -0.064; in [20], 0.551. The z-score in test [4] is 0.223 (inactive); in test [12], -2.46.
